# Measurements taken from PubChem BioAssay.
# The source made the active and inactive calls. Unless noted, no rule for the calls is given here.
# Experiments:
# [1] = tested on: XIP peptide (Xip251-270) binding; assay: XIP fragment 251-270 binding compounds – biochemical, small-molecule microarray, fluorescence 635/667 nm, 0.1 µg/mL protein, primary screen (AID 1182); settings: fluorescent protein binding, 635 nm, higher = more signal, called active from +8 up or from −8 down
# XIP peptide (Xip251-270) = assay: compounds binding XIP fragment 251-270 – biochemical, small-molecule microarray, fluorescence 635/667 nm, 0.5 µg/mL protein, primary screen (AID 1183); settings: fluorescence 635 nm, higher = more signal
# [2] = blood-stage malaria parasite viability loss – strain 3D7, DAPI fluorescence, 100 nL, primary screen (AID 1184);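 also: parasites grown inside human red blood cells in medium with human serum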; settings: P. falciparum 3D7 growth, 3 d, higher = more signal
# [3] = target: Homeobox protein Hox-A13 (Mus musculus) (UniProt Q62424); assay: disruptors of Hoxa13 oligonucleotide interaction – biochemical, fluorescence polarization, labeled oligonucleotide, primary screen (AID 1185); settings: Hoxa13:DNA binding, 15 min, higher = more signal, called active from +8 up or from −8 down
# Sequence of Homeobox protein Hox-A13 (Mus musculus) (Q62424 whole entry, looked up): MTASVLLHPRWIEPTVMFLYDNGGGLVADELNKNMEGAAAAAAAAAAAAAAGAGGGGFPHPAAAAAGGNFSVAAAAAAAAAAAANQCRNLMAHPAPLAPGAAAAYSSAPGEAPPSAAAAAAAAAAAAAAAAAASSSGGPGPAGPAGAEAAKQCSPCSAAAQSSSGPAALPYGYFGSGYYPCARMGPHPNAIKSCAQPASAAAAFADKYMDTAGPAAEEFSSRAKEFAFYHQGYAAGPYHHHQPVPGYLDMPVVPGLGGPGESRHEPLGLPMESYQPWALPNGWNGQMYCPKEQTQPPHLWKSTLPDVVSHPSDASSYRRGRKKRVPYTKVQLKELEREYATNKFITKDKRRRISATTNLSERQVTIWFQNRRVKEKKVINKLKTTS
# [4] = blockers of DNA damage checkpoint Chk1 activation – imaging, HeLa, hydroxyurea, phospho-Chk1 antibody, percent positive cells, primary screen (AID 1186); settings: hydroxyurea-induced phospho-Chk1 immunofluorescence imaging, higher = more signal
# [5] = blockers of DNA damage checkpoint Chk1 activation – imaging, HeLa, hydroxyurea, phospho-Chk1 nuclear intensity, primary screen (AID 1187); settings: hydroxyurea-induced phospho-Chk1 immunofluorescence imaging, higher = more signal
Structure (SMILES),composite z-score [1],composite z-score (XIP peptide (Xip251-270)),z-score [2],z-score [3],z-score [4],z-score [5]
CCOC(=O)C[C@H]1[C@H](OC(=O)c2cc3ccccc3oc2=O)[C@@H](NC(=O)c2ccc3ccccc3c2)c2cc(OCCCO)ccc2N1C(=O)c1ccccc1,0.126 (inactive),0.218,-2.17,0.287 (inactive),0.371 (inactive),0.632 (inactive)
Cc1ccc(S[C@]2(C(=O)NCCCN(C)C)CC(=O)N(C(C)C)[C@@H]2c2ccc(CO)cc2I)cc1,0.352 (inactive),0.412,-0.621,-2.81 (inactive),0.535 (inactive),0.775 (inactive)
CC(C)C(O)C1C=CC2C(=O)N(C)C(=O)C2N1N1CCCCC1 (stereo not given),-0.335 (inactive),0.855,0.998,-4.51 (inactive),0.604 (inactive),0.171 (inactive)
COC(=O)[C@@]1(Cc2ccc(OC)cc2)[C@H]2c3cc(C(=O)N4CCCC4)n(CCN4CCOCC4)c3C[C@H]2CN1C(=O)c1ccccc1,1.11 (inactive),0.0956,-1.17,-5.18 (inactive),0.778 (inactive),0.485 (inactive)
C[N+](C)(C)CCCCNC(=O)[C@H]1C[C@H]2C(=O)N3CCC[C@H]3C(=O)N2[C@H]1c1ccc(O)cc1,1.36 (inactive),0.806,-0.0706,-0.675 (inactive),0.0919 (inactive),-0.206 (inactive)
COc1ccc([Si](C)(C)[C@@H]2[C@@H](CCO)O[C@]3(C(=O)N(Cc4cccc(N5CCCCC5=O)c4)c4ccccc43)[C@H]2C)cc1,0.278 (inactive),0.648,-2.82,-5.08 (inactive),-0.405 (inactive),-0.474 (inactive)
CN1C(=O)C2C=CC(C(O)C=Cc3ccc([N+](=O)[O-])cc3)N(N3CCCCC3)C2C1=O (stereo not given),0.62 (inactive),0.776,0.986,-4.74 (inactive),0.579 (inactive),-0.157 (inactive)
C[n+]1ccc2ccc(O)cc2c1,1.35 (inactive),0.612,-0.901,-8.11 (active),0.124 (inactive),0.282 (inactive)
Cc1ccc(S(=O)(=O)N2CC(C(=O)O)=CCC2c2ccccc2)cc1 (stereo not given),0.624 (inactive),0.268,-0.863,-2.63 (inactive),-0.557 (inactive),-0.655 (inactive)
NC(=O)[C@]1(Cc2ccccc2)N=C(c2ccc(OCCCO)cc2)O[C@@H]1c1ccccc1,-0.0696 (inactive),0.0178,-2.04,-5.25 (inactive),-0.0614 (inactive),-0.209 (inactive)
COc1ccccc1CN1C(=O)c2ccccc2[C@](Cc2ccccc2I)(C(=O)NC2CC2)[C@@H]1c1ccc(CO)cc1,-0.259 (inactive),0.823,-2.22,-4.79 (inactive),-0.145 (inactive),0.548 (inactive)
C=C(C(=O)CC[C@@H](OC(=O)c1cccnc1)c1ccc(OCCO)cc1)C(C)C,1.15 (inactive),0.611,-0.496,-3.94 (inactive),1.38 (inactive),1.36 (inactive)
C=C[C@H](OC)[C@@H](OC(=O)Nc1ccc(SC)cc1)c1ccc(OCCO)cc1,0.591 (inactive),-0.0661,0.194,-5.62 (inactive),0.259 (inactive),0.654 (inactive)
O=C1OCCC=C[C@H]2OC34C=CCN(c5ccc6ccccc6c5)C(=O)[C@H]3N(CCCCCCO)C(=O)[C@@H]4C12 (stereo not given in full),-0.0517 (inactive),0.79,0.0888,-5.18 (inactive),0.183 (inactive),0.399 (inactive)
O=C1OCC=C[C@H]2OC34C=CCN(c5ccc(Cl)cc5)C(=O)[C@H]3N(CCCO)C(=O)[C@@H]4[C@@H]12 (stereo not given in full),1.92 (inactive),-0.501,-1.39,-2.31 (inactive),-0.0921 (inactive),-0.389 (inactive)
CCCCCCCCCCC(O)C1C=CC2C(=O)N(c3ccccc3)C(=O)C2N1Nc1ccc([N+](=O)[O-])cc1 (stereo not given),0.812 (inactive),0.801,-0.338,-2.71 (inactive),0.346 (inactive),-0.444 (inactive)
[N-]=[N+]=NCc1ccccc1[C@H]1OC(c2ccc(OCCCO)cc2)=N[C@@]1(Cc1ccccc1)C(=O)O,0.419 (inactive),0.652,0.45,-5.05 (inactive),-0.594 (inactive),-1.1 (inactive)
C=C(CCCC)C(=O)CC[C@H](OC(=O)c1ccccc1-c1ccccc1C(=O)O)c1ccc(CO)o1,0.556 (inactive),0.582,-0.714,-6.05 (inactive),-0.131 (inactive),-0.23 (inactive)
CC1CC/C=C\[C@H]2OC34C=CCN(Cn5nnc6ccccc65)C(=O)[C@H]3N(CCCO)C(=O)[C@@H]4C2C(=O)O1 (stereo not given in full),0.75 (inactive),0.13,-0.0633,-5.65 (inactive),-0.86 (inactive),-0.909 (inactive)
CCCCCN1CC=CC23O[C@@H]4C=CCCOC(=O)C4[C@H]2C(=O)N(CCCO)[C@@H]3C1=O (stereo not given in full),0.0154 (inactive),0.466,-1.54,-3.33 (inactive),-0.299 (inactive),-0.688 (inactive)
C=C(C(=O)CC[C@H](OC(=O)c1cccnc1)c1ccccc1OCCO)C(C)C,0.698 (inactive),0.564,-2.3,-4.71 (inactive),0.321 (inactive),0.0728 (inactive)
O=C1OCC=C[C@H]2OC34C=CCN(CCN5CCOCC5)C(=O)[C@H]3N(CCCCCCO)C(=O)[C@@H]4[C@@H]12 (stereo not given in full),0.304 (inactive),-0.291,-0.448,-7.09 (inactive),-1.52 (inactive),-1.21 (inactive)
C=CC[C@@]1(C(N)=O)N=C(c2ccc(OCCCO)cc2)O[C@@H]1c1ccccc1N=[N+]=[N-],0.868 (inactive),0.231,-1.73,-6.09 (inactive),-0.0626 (inactive),0.0164 (inactive)
COCCCNC(=O)[C@@]1(C)c2ccccc2C(=O)N(Cc2ccccc2)[C@H]1c1ccc(CO)cc1,0.132 (inactive),0.947,-1.35,-1.86 (inactive),-0.258 (inactive),-0.432 (inactive)
C=CC[C@@]1(C(=O)OC)N=C(c2ccc(OCCCO)cc2)O[C@@H]1c1ccccc1CN=[N+]=[N-],2.46 (inactive),0.611,-2.39,-3.73 (inactive),-1.07 (inactive),-1.45 (inactive)
